The campaign covered roughly 5,500 compounds. About 2,000 (36%) were called active. About 18% were inconclusive and are not listed. No stated cut-off is given here; in the data, active means normalized growth mostly below about 0.91 (no sharp cut-off); inconclusive means no clear call, values can overlap the other calls; inactive means mostly above about 0.92. The list shows a part of the results.
Experiment: chemical genetic growth profiling, strain panel (AID 1159580);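 further: tested at 20 µM; growth read once vehicle control cultures reached saturation at 30 °C; 1 = growth at the plate median or of vehicle wells; lower values mean less growth of the strain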
Conditions: S. cerevisiae deletion strains, growth OD

Measured: normalized growth

C=C1C2CC[C@@]3(C)[C@H](c4ccoc4)OC(=O)C[C@]13O[C@H]1CC(=O)C(C)(C)C(CC(=O)OC)[C@@]21C (some centres not stated)
inactive: locus YAL021C, strain ccr4, active compounds read low 1.01 | locus YAL026C, strain drs2, active compounds read low 0.981 | locus YAL030W, strain snc1, active compounds read low 0.983 | locus YBL061C, strain skt5, active compounds read low 0.981 | locus YBR009C, strain hhf1, active compounds read low 0.995 | locus YBR021W, strain FUR4, active compounds read low 1 | locus YBR023C, strain chs3, active compounds read low 0.977 | locus YBR171W, strain sec66, active compounds read low 0.953 | locus YBR229C, strain ROT2, active compounds read low 0.989 | locus YBR231C, strain swc5, active compounds read low 0.983 | locus YBR279W, strain paf1, active compounds read low 0.979 | locus YCL011C, strain gbp2, active compounds read low 0.962 | locus YCL016C, strain dcc1, active compounds read low 1.01 | locus YCL029C, strain bik1, active compounds read low 0.992 | locus YCL061C, strain MRC1, active compounds read low 0.987 | locus YCL069W, strain vba3, active compounds read low 0.964 | locus YCR088W, strain abp1, active compounds read low 0.964 | locus YDL005C, strain med2, active compounds read low 0.969 | locus YDL035C, strain GPR1, active compounds read low 0.984 | locus YDL040C, strain nat1, active compounds read low 0.966 | locus YDL074C, strain BRE1, active compounds read low 1.01 | locus YDL101C, strain DUN1, active compounds read low 1 | locus YDL185W, strain tfp1, active compounds read low 1.01 | locus YDL192W, strain arf1, active compounds read low 0.988 | locus YDR001C, strain nth1, active compounds read low 0.976 | locus YDR069C, strain doa4, active compounds read low 0.975 | locus YDR101C, strain arx1, active compounds read low 0.986 | locus YDR137W, strain rgp1, active compounds read low 0.922 | locus YDR159W, strain sac3, active compounds read low 0.948 | locus YDR162C, strain NBP2, active compounds read low 0.962 | locus YDR195W, strain ref2 0.978 | locus YDR297W, strain sur2, active compounds read low 0.983 | locus YDR318W, strain mcm21, active compounds read low 0.998 | locus YDR334W, strain swr1, active compounds read low 0.966 | locus YDR335W, strain msn5, active compounds read low 0.972 | locus YDR388W, active compounds read low 1.02 | locus YDR392W, strain spt3, active compounds read low 0.958 | locus YDR502C, strain sam2, active compounds read low 1.01 | locus YEL003W, strain gim4, active compounds read low 0.979 | locus YEL037C, strain rad23, active compounds read low 0.97 | locus YEL061C, strain CIN8 (second series), active compounds read low 0.966 | locus YER015W, strain faa2, active compounds read low 0.987 | locus YER016W, strain bim1, active compounds read low 0.975 | locus YER110C, active compounds read low 1.01 | locus YER111C, strain swi4, active compounds read low 0.978 | locus YER155C, strain BEM2 (second series), active compounds read low 0.991 | locus YER155C, strain BEM2, active compounds read low 1.01 | locus YER167W, strain BCK2, active compounds read low 0.984 | locus YFR010W, strain ubp6, active compounds read low 0.963 | locus YGL078C, strain dbp3, active compounds read low 1.02 | locus YGL086W, strain mad1, active compounds read low 1 | locus YGL167C, strain pmr1, active compounds read low 0.97 | locus YGL173C, strain kem1, active compounds read low 0.969 | locus YGL227W, strain vid30, active compounds read low 0.973 | locus YGL240W, strain doc1, active compounds read low 0.974 | locus YGL248W, strain PDE1, active compounds read low 0.998 | locus YGL253W, strain hxk2, active compounds read low 0.952 | locus YGR135W, strain pre9, active compounds read low 1.03 | locus YGR252W, strain gcn5, active compounds read low 1.01 | locus YHR013C, strain ard1, active compounds read low 0.974 | locus YHR027C, strain rpn1, active compounds read low 0.985 | locus YHR030C, strain SLT2, active compounds read low 0.996 | locus YHR079C, strain IRE1 (second series), active compounds read low 0.998 | locus YHR094C, strain hxt1, active compounds read low 1.01 | locus YHR129C, strain ARP1, active compounds read low 1.01 | locus YHR142W, strain chs7, active compounds read low 0.969 | locus YHR200W, strain rpn10, active compounds read low 1.01 | locus YIL066C, strain RNR3, active compounds read low 0.989 | locus YIL073C, strain SPO22, active compounds read low 1.04 | locus YIL125W, strain kgd1, active compounds read low 1 | locus YIR030C, strain dcg1, active compounds read low 1 | locus YJL092W, strain hpr5, active compounds read low 0.967 | locus YJL095W, strain BCK1 (second series), active compounds read low 0.991 | locus YJL095W, strain BCK1, active compounds read low 1.03 | locus YJL115W, strain asf1, active compounds read low 0.973 | locus YJL129C, strain trk1, active compounds read low 0.961 | locus YJL134W, strain LCB3, active compounds read low 1.01 | locus YJL154C, strain vps35, active compounds read low 0.973 | locus YJL164C, strain tpk1, active compounds read low 1 | locus YJL166W, strain qcr8, active compounds read low 0.977 | locus YJL168C, strain set2, active compounds read low 0.998 | locus YJL187C, strain SWE1 (second series), active compounds read low 1.01 | locus YJL187C, strain SWE1, active compounds read low 0.974 | locus YKL009W, strain mrt4, active compounds read low 0.968 | locus YKL068W, active compounds read low 1 | locus YKL085W, strain MDH1 (second series), active compounds read low 0.989 | locus YKL085W, strain MDH1, active compounds read low 0.989 | locus YKL160W, strain elf1, active compounds read low 1.01 | locus YKR001C, strain vps1, active compounds read low 1 | locus YKR026C, strain gcn3, active compounds read low 0.979 | locus YKR091W, strain srl3, active compounds read low 0.986 | locus YLL001W, strain dnm1, active compounds read low 1.01 | locus YLL026W, active compounds read low 0.981 | locus YLL041C, strain sdh2, active compounds read low 0.974 | locus YLR027C, strain aat2, active compounds read low 0.996 | locus YLR039C, strain RIC1, active compounds read low 0.794 | locus YLR058C, strain SHM2, active compounds read low 1 | locus YLR102C, strain apc9, active compounds read low 1 | locus YLR221C, strain rsa3, active compounds read low 0.957 | locus YLR258W, strain gsy2, active compounds read low 0.975 | locus YLR262C, strain YPT6 (second series), active compounds read low 0.923 | locus YLR262C, strain YPT6, active compounds read low 0.701 | locus YLR268W, strain sec22, active compounds read low 0.984 | locus YLR320W, strain mms22, active compounds read low 0.964 | locus YLR342W, strain FKS1 (second series), active compounds read low 1 | locus YLR342W, strain FKS1, active compounds read low 0.993 | locus YLR357W, strain rsc2, active compounds read low 0.991 | locus YLR370C, strain arc18, active compounds read low 0.955 | locus YLR371W, strain rom2, active compounds read low 1.01 | locus YLR384C, strain iki3, active compounds read low 0.964 | locus YLR418C, strain cdc73, active compounds read low 1.01 | locus YML016C, strain PPZ1, active compounds read low 0.995 | locus YML032C, strain rad52, active compounds read low 1.02 | locus YML120C, strain ndi1, active compounds read low 0.973 | locus YML124C, strain tub3, active compounds read low 1.01 | locus YMR058W, strain fet3, active compounds read low 0.983 | locus YMR078C, strain ctf18, active compounds read low 1.01 | locus YMR125W, strain sto1, active compounds read low 0.98 | locus YMR129W, active compounds read low 0.985 | locus YMR205C, strain PFK2, active compounds read low 1.03 | locus YMR223W, strain ubp8, active compounds read low 1 | locus YMR231W, strain pep5, active compounds read low 0.943 | locus YMR307W, strain GAS1, active compounds read low 0.998 | locus YNL067W, strain RPL9B, active compounds read low 1.02 | locus YNL071W, strain lat1, active compounds read low 0.982 | locus YNL128W, strain TEP1, active compounds read low 0.996 | locus YNL209W, strain ssb2, active compounds read low 0.978 | locus YNL233W, strain BNI4, active compounds read low 0.969 | locus YNL248C, strain rpa49, active compounds read low 0.986 | locus YNL250W, strain rad50, active compounds read low 1.02 | locus YNL271C, strain bni1, active compounds read low 1 | locus YNL298W, strain CLA4, active compounds read low 1.01 | locus YNL307C, strain MCK1, active compounds read low 1.01 | locus YNL322C, strain KRE1 (second series), active compounds read low 0.967 | locus YNR049C, strain mso1, active compounds read low 0.982 | locus YNR052C, strain pop2, active compounds read low 1.01 | locus YOL012C, strain htz1 0.839 | locus YOL147C, strain pex11, active compounds read low 1.01 | locus YOR001W, strain rrp6, active compounds read low 0.944 | locus YOR061W, strain CKA2, active compounds read low 0.993 | locus YOR069W, strain VPS5, active compounds read low 1 | locus YOR070C, strain gyp1, active compounds read low 1.01 | locus YOR080W, strain dia2, active compounds read low 0.957 | locus YOR083W, strain WHI5, active compounds read low 1.01 | locus YOR106W, strain vam3, active compounds read low 0.982 | locus YOR136W, strain idh2, active compounds read low 1 | locus YOR144C, strain elg1, active compounds read low 1.01 | locus YOR184W, strain ser1, active compounds read low 0.985 | locus YOR265W, strain rbl2, active compounds read low 1 | locus YOR270C, strain vph1, active compounds read low 0.957 | locus YOR290C, strain snf2, active compounds read low 0.97 | locus YOR316C, strain cot1, active compounds read low 1 | locus YPL051W, strain arl3, active compounds read low 0.995 | locus YPL078C, strain atp4, active compounds read low 1.01 | locus YPL106C, strain sse1, active compounds read low 0.978 | locus YPL240C, strain hsp82, active compounds read low 0.965 | locus YPL241C, strain CIN2, active compounds read low 0.998 | locus YPR119W, strain clb2, active compounds read low 1.01 | locus YPR141C, strain kar3, active compounds read low 0.997 | locus YPR163C, strain tif3, active compounds read low 1.01 | locus YPR167C, strain met16, active compounds read low 1 | strain wtn01, active compounds read low 0.987

From PubChem BioAssay AID1159580 (chemical genetic matrix, 2015)
